Experimental findings from article PMC7862700, “An all-to-all approach to the identification of sequence-specific readers for epigenetic DNA modifications on cytosine” are described below.

Holding throughout (assay): DAPPL (digital affinity profiling via proximity ligation, sequencing); 10 mM Tris-HCl pH 7.5, 50 mM NaCl, 1 mM DTT, 4% glycerol, room temperature, 30 min; GST-TFs on glutathione beads, 16-mer random dsDNA library, 0.1% formaldehyde crosslink after washing; high values mean tight binding
What all share (settings): protein: recombinant; tags: N-terminal GST; dsDNA, one strand shown

In one test the target is T1, FLI1 (Homo sapiens, UniProt Q01543 1-452).
T1 sequence: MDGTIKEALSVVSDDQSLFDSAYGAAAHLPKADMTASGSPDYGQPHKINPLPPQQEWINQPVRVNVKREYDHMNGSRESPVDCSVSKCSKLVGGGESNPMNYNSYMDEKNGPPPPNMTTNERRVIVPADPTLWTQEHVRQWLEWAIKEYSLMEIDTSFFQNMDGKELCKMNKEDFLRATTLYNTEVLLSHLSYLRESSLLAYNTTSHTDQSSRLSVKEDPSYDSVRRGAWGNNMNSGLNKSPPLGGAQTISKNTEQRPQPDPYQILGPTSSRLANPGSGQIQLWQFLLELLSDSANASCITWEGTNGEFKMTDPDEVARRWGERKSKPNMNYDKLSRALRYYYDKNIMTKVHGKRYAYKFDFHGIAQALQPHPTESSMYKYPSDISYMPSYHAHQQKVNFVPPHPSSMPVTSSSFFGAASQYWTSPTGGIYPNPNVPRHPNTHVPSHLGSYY
The procedure, abridged: (§1)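 After expression in yeast as GST fusions, human transcription factors were bound to glutathione beads, DNA-barcoded and mixed with a tag-only sample. The pools were incubated with 200 nmole of a 16-mer random double-stranded DNA library in Tris/NaCl/DTT/glycerol buffer (30 min, room temperature), washed and crosslinked with 0.1% formaldehyde. Proximity ligation with BsaI/T4 ligase ran for 1 h at 37 °C, before PCR amplification and sequencing on an Illumina NextSeq500. Binding signal is a hexamer's read frequency for a factor divided by its frequency for the tag-only sample.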

The target of a further test is T2, ELK1 (Homo sapiens, UniProt P19419 1-428).
T2 sequence: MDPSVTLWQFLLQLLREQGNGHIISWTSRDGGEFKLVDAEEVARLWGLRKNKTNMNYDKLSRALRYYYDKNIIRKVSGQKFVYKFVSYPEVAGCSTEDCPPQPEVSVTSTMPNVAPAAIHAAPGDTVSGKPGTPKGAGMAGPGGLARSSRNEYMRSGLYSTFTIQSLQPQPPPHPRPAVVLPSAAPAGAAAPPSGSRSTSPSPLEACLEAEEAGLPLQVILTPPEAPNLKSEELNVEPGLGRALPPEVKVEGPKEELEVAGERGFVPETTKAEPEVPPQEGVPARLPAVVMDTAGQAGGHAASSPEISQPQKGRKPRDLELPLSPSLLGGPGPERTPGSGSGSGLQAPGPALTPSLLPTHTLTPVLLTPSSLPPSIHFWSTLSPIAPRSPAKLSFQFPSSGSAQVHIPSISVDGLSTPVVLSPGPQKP
An outline of the steps: as §1

In a further test the target is T3, GABPA (Homo sapiens, UniProt Q06546 1-454).
T3 sequence: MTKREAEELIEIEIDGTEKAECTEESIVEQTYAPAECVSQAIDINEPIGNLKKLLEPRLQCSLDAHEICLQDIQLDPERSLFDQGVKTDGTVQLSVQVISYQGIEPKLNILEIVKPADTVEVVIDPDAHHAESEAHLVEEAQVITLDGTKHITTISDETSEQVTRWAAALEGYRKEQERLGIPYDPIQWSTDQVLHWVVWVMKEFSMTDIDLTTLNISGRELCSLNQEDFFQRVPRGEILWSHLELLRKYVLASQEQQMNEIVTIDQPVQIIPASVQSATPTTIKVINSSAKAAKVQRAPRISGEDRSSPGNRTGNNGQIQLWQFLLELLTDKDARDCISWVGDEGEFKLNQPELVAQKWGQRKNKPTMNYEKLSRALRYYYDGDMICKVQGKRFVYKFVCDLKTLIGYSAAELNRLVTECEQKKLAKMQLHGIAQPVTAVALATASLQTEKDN
The procedure, abridged: as §1

A further test addresses T4, ERG (Homo sapiens, UniProt P11308 1-479).
T4 sequence: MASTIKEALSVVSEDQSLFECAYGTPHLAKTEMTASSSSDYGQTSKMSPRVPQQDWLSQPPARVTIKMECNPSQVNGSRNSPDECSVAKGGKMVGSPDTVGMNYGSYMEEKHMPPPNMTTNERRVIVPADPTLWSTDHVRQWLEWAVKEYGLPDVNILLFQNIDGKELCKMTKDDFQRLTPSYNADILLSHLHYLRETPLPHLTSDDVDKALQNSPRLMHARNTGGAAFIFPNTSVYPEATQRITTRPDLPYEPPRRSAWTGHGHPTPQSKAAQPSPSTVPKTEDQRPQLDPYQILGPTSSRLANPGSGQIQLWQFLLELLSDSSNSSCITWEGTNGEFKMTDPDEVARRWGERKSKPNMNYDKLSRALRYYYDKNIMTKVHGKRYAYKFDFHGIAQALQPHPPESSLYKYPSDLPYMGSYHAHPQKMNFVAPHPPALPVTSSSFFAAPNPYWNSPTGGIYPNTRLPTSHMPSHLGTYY
An outline of the steps: as §1

The target in the next test is ELF1 (Homo sapiens, UniProt P32519 1-619). An outline of the steps:
as §1

In a further test the target is T5, EHF (Homo sapiens, UniProt Q9NZC4 1-300).
T5 sequence: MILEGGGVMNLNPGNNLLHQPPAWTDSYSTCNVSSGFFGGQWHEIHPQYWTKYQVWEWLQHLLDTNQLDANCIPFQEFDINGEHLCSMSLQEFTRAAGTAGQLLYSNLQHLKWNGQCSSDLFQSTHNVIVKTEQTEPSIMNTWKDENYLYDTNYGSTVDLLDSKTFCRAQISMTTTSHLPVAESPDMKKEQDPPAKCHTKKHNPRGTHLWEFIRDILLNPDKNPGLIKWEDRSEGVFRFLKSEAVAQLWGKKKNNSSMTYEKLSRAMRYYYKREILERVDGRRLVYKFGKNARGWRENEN
The procedure, abridged:
as §1

For the next test, the target named is SPIB (Homo sapiens, UniProt Q01892 1-262). An outline of the steps: as §1
A further test has as its target T6, ELK3 (Homo sapiens, UniProt P41970 1-407).
T6 sequence: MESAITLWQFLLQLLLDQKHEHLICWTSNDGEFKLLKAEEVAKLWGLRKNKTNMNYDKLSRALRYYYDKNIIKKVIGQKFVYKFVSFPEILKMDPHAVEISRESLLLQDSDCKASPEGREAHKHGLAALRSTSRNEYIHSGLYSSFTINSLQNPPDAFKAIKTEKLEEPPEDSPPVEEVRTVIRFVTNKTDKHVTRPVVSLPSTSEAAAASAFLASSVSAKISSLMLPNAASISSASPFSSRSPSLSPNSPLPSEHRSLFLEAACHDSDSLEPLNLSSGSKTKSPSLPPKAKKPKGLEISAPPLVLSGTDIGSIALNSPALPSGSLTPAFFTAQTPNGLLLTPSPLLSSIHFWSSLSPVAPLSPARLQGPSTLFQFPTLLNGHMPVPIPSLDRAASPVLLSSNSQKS
An outline of the steps: as §1

The target in another test is SPI1 (Homo sapiens, UniProt P17947 1-270). An outline of the steps:
as §1

Chain of SPIB (Q01892 whole entry): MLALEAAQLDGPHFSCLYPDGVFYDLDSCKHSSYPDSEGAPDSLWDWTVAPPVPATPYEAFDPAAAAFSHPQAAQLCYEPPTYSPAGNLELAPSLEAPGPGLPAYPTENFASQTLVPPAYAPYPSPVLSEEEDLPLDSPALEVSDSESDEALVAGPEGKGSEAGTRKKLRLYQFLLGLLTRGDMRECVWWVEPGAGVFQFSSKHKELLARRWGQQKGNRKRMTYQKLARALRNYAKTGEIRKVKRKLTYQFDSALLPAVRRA
Chain of ELF1 (P32519 whole entry): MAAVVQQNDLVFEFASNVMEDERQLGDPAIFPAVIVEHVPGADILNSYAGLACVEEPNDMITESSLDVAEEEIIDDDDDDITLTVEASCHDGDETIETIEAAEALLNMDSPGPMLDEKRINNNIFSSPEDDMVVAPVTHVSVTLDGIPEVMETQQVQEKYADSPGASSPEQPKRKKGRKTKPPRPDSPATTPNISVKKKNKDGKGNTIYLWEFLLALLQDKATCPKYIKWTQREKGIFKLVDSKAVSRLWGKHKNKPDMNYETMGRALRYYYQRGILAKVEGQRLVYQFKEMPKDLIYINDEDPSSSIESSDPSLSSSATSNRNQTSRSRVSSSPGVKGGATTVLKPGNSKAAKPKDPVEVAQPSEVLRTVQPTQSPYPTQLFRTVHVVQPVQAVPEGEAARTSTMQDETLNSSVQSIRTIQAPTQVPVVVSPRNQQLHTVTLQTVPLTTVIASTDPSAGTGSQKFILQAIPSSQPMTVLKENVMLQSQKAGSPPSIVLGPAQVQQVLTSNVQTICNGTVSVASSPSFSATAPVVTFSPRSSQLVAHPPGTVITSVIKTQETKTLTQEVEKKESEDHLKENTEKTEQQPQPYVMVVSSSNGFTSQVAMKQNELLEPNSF

Regarding GCACGA, the binding signal with FLI1 is 1.14 fold enrichment (6-mer frequency, TF over GST control); in the test with ELK1 it was 1.02 fold enrichment (6-mer frequency, TF over GST control); in the test with GABPA, 1.23 fold enrichment (6-mer frequency, TF over GST control); with ERG it was 1.02 fold enrichment (6-mer frequency, TF over GST control); with ELF1, 1.05 fold enrichment (6-mer frequency, TF over GST control); with EHF it was 1.09 fold enrichment (6-mer frequency, TF over GST control). Also, the binding signal was 1.08 fold enrichment (6-mer frequency, TF over GST control) with SPIB and 1 fold enrichment (6-mer frequency, TF over GST control) with ELK3.

Take TAGCAG: the binding signal with FLI1 was 1.07 fold enrichment (6-mer frequency, TF over GST control); in the test with ELK1, 1.08 fold enrichment (6-mer frequency, TF over GST control); with GABPA, 1.03 fold enrichment (6-mer frequency, TF over GST control); with ERG it was 1.11 fold enrichment (6-mer frequency, TF over GST control); in the test with ELF1, 1.09 fold enrichment (6-mer frequency, TF over GST control); with EHF, 1 fold enrichment (6-mer frequency, TF over GST control). Moreover, the binding signal is 1 fold enrichment (6-mer frequency, TF over GST control) in the test with SPI1 and 1.19 fold enrichment (6-mer frequency, TF over GST control) with ELK3.

As for ACCCGA, the binding signal with FLI1 is 1.05 fold enrichment (6-mer frequency, TF over GST control); with ELK1, 1.02 fold enrichment (6-mer frequency, TF over GST control); with GABPA, 1.03 fold enrichment (6-mer frequency, TF over GST control); with ERG, 1.05 fold enrichment (6-mer frequency, TF over GST control); in the test with ELF1, 1.03 fold enrichment (6-mer frequency, TF over GST control); with EHF, 1.18 fold enrichment (6-mer frequency, TF over GST control). For the same sequence, the binding signal in the test with SPIB was 1.14 fold enrichment (6-mer frequency, TF over GST control).

Consider GATAGC, for which the binding signal with FLI1 is 1.11 fold enrichment (6-mer frequency, TF over GST control); in the test with ELK1, 1.1 fold enrichment (6-mer frequency, TF over GST control); with GABPA, 1.13 fold enrichment (6-mer frequency, TF over GST control); in the test with ERG, 1.02 fold enrichment (6-mer frequency, TF over GST control); with ELF1 it was 1.02 fold enrichment (6-mer frequency, TF over GST control); with EHF, 1.1 fold enrichment (6-mer frequency, TF over GST control). For the same sequence, the binding signal in the test with SPI1 is 1.05 fold enrichment (6-mer frequency, TF over GST control); in the test with ELK3, 1.1 fold enrichment (6-mer frequency, TF over GST control).

Turning to TACCGC, the binding signal with FLI1 was 1.16 fold enrichment (6-mer frequency, TF over GST control); in the test with ELK1, 1.07 fold enrichment (6-mer frequency, TF over GST control); in the test with GABPA, 1.02 fold enrichment (6-mer frequency, TF over GST control); with ERG, 1.08 fold enrichment (6-mer frequency, TF over GST control); with ELF1 it was 1.02 fold enrichment (6-mer frequency, TF over GST control); with EHF it was 1.11 fold enrichment (6-mer frequency, TF over GST control). Besides, the binding signal is 1.19 fold enrichment (6-mer frequency, TF over GST control) with SPI1; 1.09 fold enrichment (6-mer frequency, TF over GST control) with SPIB; 1.13 fold enrichment (6-mer frequency, TF over GST control) with ELK3.

As for TATGTG, the binding signal in the test with FLI1 is 1 fold enrichment (6-mer frequency, TF over GST control); in the test with ELK1, 1.08 fold enrichment (6-mer frequency, TF over GST control); with GABPA it was 1.05 fold enrichment (6-mer frequency, TF over GST control); in the test with ERG it was 1.06 fold enrichment (6-mer frequency, TF over GST control); in the test with ELF1, 1.06 fold enrichment (6-mer frequency, TF over GST control); with EHF, 1.07 fold enrichment (6-mer frequency, TF over GST control). For the same sequence, the binding signal with SPIB is 1.05 fold enrichment (6-mer frequency, TF over GST control).

Consider ATGAAG, for which the binding signal with FLI1 is 1.1 fold enrichment (6-mer frequency, TF over GST control); with ELK1, 1.1 fold enrichment (6-mer frequency, TF over GST control); with GABPA, 1.04 fold enrichment (6-mer frequency, TF over GST control); with ERG it was 1.1 fold enrichment (6-mer frequency, TF over GST control); with ELF1, 1.04 fold enrichment (6-mer frequency, TF over GST control); in the test with EHF, 1.06 fold enrichment (6-mer frequency, TF over GST control). For the same sequence, the binding signal was 1.05 fold enrichment (6-mer frequency, TF over GST control) in the test with SPI1 and 1.05 fold enrichment (6-mer frequency, TF over GST control) with ELK3.

Regarding CATGGG, the binding signal was 1.04 fold enrichment (6-mer frequency, TF over GST control) with FLI1; 1.07 fold enrichment (6-mer frequency, TF over GST control) in the test with ELK1; 1.04 fold enrichment (6-mer frequency, TF over GST control) in the test with GABPA; 1.07 fold enrichment (6-mer frequency, TF over GST control) with ERG; 1.05 fold enrichment (6-mer frequency, TF over GST control) with ELF1; 1.03 fold enrichment (6-mer frequency, TF over GST control) in the test with EHF. Besides, the binding signal with SPI1 is 1.03 fold enrichment (6-mer frequency, TF over GST control); in the test with ELK3 it was 1.09 fold enrichment (6-mer frequency, TF over GST control).

As for ATCATT, the binding signal was 1.07 fold enrichment (6-mer frequency, TF over GST control) in the test with FLI1; 1.05 fold enrichment (6-mer frequency, TF over GST control) with ELK1; 1.06 fold enrichment (6-mer frequency, TF over GST control) with GABPA; 1.02 fold enrichment (6-mer frequency, TF over GST control) in the test with ERG; 1.05 fold enrichment (6-mer frequency, TF over GST control) in the test with ELF1; 1.01 fold enrichment (6-mer frequency, TF over GST control) with EHF. For the same sequence, the binding signal with SPI1 is 1.05 fold enrichment (6-mer frequency, TF over GST control); with ELK3 it was 1.01 fold enrichment (6-mer frequency, TF over GST control).
